Some compounds were tested as several samples or in several runs, with calls that do not always agree. The source made the active and inactive calls. The calls were made as follows: active = hit-call score of the fitted dose curve at least 0.9, where 1 is the maximum; inactive = score below 0.9.
How the values were obtained:
[1] = read-out: Collagen III, COL3A1 (gene 1281); test: BSK_hDFCGF_CollagenIII: BioMAP Diversity Plus: hDFCGF Assay for Collagen III Biomarker Activity (AID 2283056); conditions: primary human foreskin fibroblasts; actives raise or lower the signal
Summary of the method: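 ELISA readout of Collagen III in human dermal (foreskin) fibroblasts, taken 24 h post-treatment. Gain or loss relative to DMSO vehicle fitted in both directions.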

[2] = read-out: Epidermal growth factor receptor (EGFR), EGFR (gene 1956); test: BSK_hDFCGF_EGFR: BioMAP Diversity Plus: hDFCGF Assay for Epidermal growth factor receptor (EGFR) Biomarker Activity (AID 2283057); conditions: primary human foreskin fibroblasts; actives raise or lower the signal
Summary of the method: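 Cell-based multiplexed assay in primary human foreskin fibroblasts. EGFR is read by ELISA 24 h after treatment and compared with DMSO controls.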

[3] = BSK_hDFCGF_Proliferation: Cell Proliferation Assessment in the BioMAP Diversity Plus: hDFCGF Assay (AID 2283059); conditions: primary human foreskin fibroblasts;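 also: curves fitted for both rise and fall of signal versus DMSO baseline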
Summary of the method: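 This proliferation readout used SRB total-protein staining of human foreskin fibroblasts […], normalized to DMSO with bidirectional curve fitting.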

[4] = read-out: Macrophage colony-stimulating factor (MCSF), CSF1 (gene 1435); test: BSK_hDFCGF_MCSF: BioMAP Diversity Plus: hDFCGF Assay for Macrophage colony-stimulating factor (MCSF) Biomarker Activity (AID 2283060); conditions: primary human foreskin fibroblasts; actives raise or lower the signal
Summary of the method: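 M-CSF levels read by ELISA at 24 h post-dosing in human skin fibroblasts. Parallel cultures stained with SRB assessed cytotoxicity at the same time point; response fitted in both directions against the DMSO baseline.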

[5] = BSK_hDFCGF_SRB: Viability Assessment in the BioMAP Diversity Plus: hDFCGF Assay (AID 2283061); conditions: primary human foreskin fibroblasts;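 also: cells exposed to compound for 24 h before the read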
Summary of the method: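 Viability was read as total protein: after 10% TCA fixation, wells were stained with 0.1% sulforhodamine B and read at 560 nm. Primary human foreskin fibroblasts were dosed for 24 h, with bidirectional fitting versus DMSO.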

[6] = read-out: TIMP metallopeptidase inhibitor 1 (TIMP1), TIMP1 (gene 7076); test: BSK_hDFCGF_TIMP1: BioMAP Diversity Plus: hDFCGF Assay for TIMP metallopeptidase inhibitor 1 (TIMP1) Biomarker Activity (AID 2283062); conditions: primary human foreskin fibroblasts; actives raise or lower the signal
Summary of the method: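 TIMP-1 measured by ELISA 24 h after chemical dosing of primary human skin fibroblasts, with gain or loss fitted relative to DMSO. Parallel SRB staining (560 nm) monitored overt cytotoxicity.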

[7] = read-out: Monokine induced gamma interferon (MIG), CXCL9 (gene 4283); test: BSK_hDFCGF_MIG: BioMAP Diversity Plus: hDFCGF Assay for Monokine induced gamma interferon (MIG) Biomarker Activity (AID 2283063); conditions: primary human foreskin fibroblasts; actives raise or lower the signal
Summary of the method: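 Human primary foreskin fibroblasts in the hDFCGF system, exposed to test chemical for 24 h; MIG measured by ELISA. Bidirectional curve fitting against DMSO negative control as activity baseline.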

[8] = read-out: Matrix Metallopeptidase 1 (MMP1), MMP1 (gene 4312); test: BSK_hDFCGF_MMP1: BioMAP Diversity Plus: hDFCGF Assay for Matrix Metallopeptidase 1 (MMP1) Biomarker Activity (AID 2283064); conditions: primary human foreskin fibroblasts; actives raise or lower the signal
Summary of the method: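 ELISA read-out of MMP1 from human foreskin fibroblasts (primary skin cells), 24 h post-dose. Gain or loss of signal was fitted bidirectionally versus DMSO negative control; cytotoxicity was checked by SRB in parallel cultures.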

[9] = read-out: Vascular cell adhesion molecule 1 (VCAM1), VCAM1 (gene 7412); test: BSK_hDFCGF_VCAM1: BioMAP Diversity Plus: hDFCGF Assay for Vascular cell adhesion molecule 1 (VCAM1) Biomarker Activity (AID 2283065); conditions: primary human foreskin fibroblasts; actives raise or lower the signal;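 as to AC50: VCAM-1 protein level quantified by ELISA after 24 h chemical exposure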
Summary of the method: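 ELISA readout of VCAM-1 on human dermal fibroblast primary cultures, 24 h after chemical exposure. Gain or loss of signal fitted in both directions against DMSO baseline.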

[10] = read-out: Plasminogen activator inhibitor-1 (PAI1), SERPINE1 (gene 5054); test: BSK_hDFCGF_PAI1: BioMAP Diversity Plus: hDFCGF Assay for Plasminogen activator inhibitor-1 (PAI1) Biomarker Activity (AID 2283066); conditions: primary human foreskin fibroblasts; actives raise or lower the signal
Summary of the method: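 Human skin fibroblast cultures receive chemical for 24 h before PAI-1 is measured by ELISA; signal changes are fitted bidirectionally against DMSO-treated wells.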

[11] = read-out: Intercellular Adhesion Molecule 1 (ICAM1), ICAM1 (gene 3383); test: BSK_KF3CT_ICAM1: BioMAP Diversity Plus: KF3CT Assay for Intercellular Adhesion Molecule 1 (ICAM1) Biomarker Activity (AID 2283067); conditions: primary human keratinocytes with fibroblasts; actives raise or lower the signal
Summary of the method: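 Cell-surface ICAM-1 was measured by ELISA 24 h after dosing primary human skin keratinocytes co-cultured with fibroblasts. Parallel SRB staining tracked overt cytotoxicity. Gain or loss of signal was fitted relative to DMSO.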

[12] = read-out: Interferon-gamma inducible Protein 10 (IP10), CXCL10 (gene 3627); test: BSK_KF3CT_IP10: BioMAP Diversity Plus: KF3CT Assay for Interferon-gamma inducible Protein 10 (IP10) Biomarker Activity (AID 2283068); conditions: primary human keratinocytes with fibroblasts; actives raise or lower the signal
Summary of the method: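 Signal is secreted/surface IP-10 by ELISA in a human primary skin co-culture of keratinocytes and foreskin fibroblasts, taken 24 h post-dosing; DMSO served as negative control.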

[13] = BSK_KF3CT_SRB: Viability Assessment in the BioMAP Diversity Plus: KF3CT Assay (AID 2283069); conditions: primary human keratinocytes with fibroblasts;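 also: total protein by sulforhodamine B staining as a cytotoxicity measure; read 24 h after compound addition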
Summary of the method: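 SRB read-out at 560 nm (0.1% stain, TCA-fixed cells) gauges overt cytotoxicity in a human skin keratinocyte–fibroblast co-culture 24 h post-dosing. Signal change was fitted bidirectionally relative to DMSO control.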

[14] = read-out: Interleukin-1 alpha (IL1a), IL1A (gene 3552); test: BSK_KF3CT_IL1a: BioMAP Diversity Plus: KF3CT Assay for Interleukin-1 alpha (IL1a) Biomarker Activity (AID 2283070); conditions: primary human keratinocytes with fibroblasts; actives raise or lower the signal
Summary of the method: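 Primary skin co-culture (keratinocytes, foreskin fibroblasts), 24 h exposure; ELISA for IL-1a; bidirectional curve fit vs DMSO.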

[15] = read-out: TIMP metallopeptidase inhibitor 2 (TIMP2), TIMP2 (gene 7077); test: BSK_KF3CT_TIMP2: BioMAP Diversity Plus: KF3CT Assay for TIMP metallopeptidase inhibitor 2 (TIMP2) Biomarker Activity (AID 2283071); conditions: primary human keratinocytes with fibroblasts; actives raise or lower the signal
Summary of the method: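 Measurements come from ELISA detection of TIMP-2 at 24 hours in a dosed human keratinocyte and foreskin fibroblast co-culture. DMSO serves as negative control and baseline.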

[16] = read-out: Transforming growth factor beta 1 (TGFb1), TGFB1 (gene 7040); test: BSK_KF3CT_TGFb1: BioMAP Diversity Plus: KF3CT Assay for Transforming growth factor beta 1 (TGFb1) Biomarker Activity (AID 2283072); conditions: primary human keratinocytes with fibroblasts; actives raise or lower the signal
Summary of the method: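 TGF-b1 ELISA on a 24 h dosed co-culture of human keratinocytes and foreskin fibroblasts; cytotoxicity tracked in parallel cultures by SRB staining.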

[17] = read-out: Matrix Metallopeptidase 9 (MMP9), MMP9 (gene 4318); test: BSK_KF3CT_MMP9: BioMAP Diversity Plus: KF3CT Assay for Matrix Metallopeptidase 9 (MMP9) Biomarker Activity (AID 2283074); conditions: primary human keratinocytes with fibroblasts; actives raise or lower the signal;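 as to AC50: MMP9 protein level quantified by ELISA in the co-culture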
Summary of the method: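 ELISA read-out of MMP-9 at 24 h post-dosing in a co-culture of human skin keratinocytes and foreskin fibroblasts. Gain or loss of signal was fitted in both directions against DMSO.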

[18] = read-out: CD40, CD40 (gene 958); test: BSK_LPS_CD40: BioMAP Diversity Plus: LPS Assay for CD40 Biomarker Activity (AID 2283076); conditions: primary human HUVEC with PBMC; actives raise or lower the signal
Summary of the method: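 In the LPS system of human endothelial cells with peripheral blood mononuclear cells, CD40 levels were read by ELISA 24 h post-treatment. Signal changes in either direction were fitted against the DMSO baseline, with parallel SRB protein staining.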

[19] = read-out: E-selectin (Homo sapiens) (UniProt P16581); test: BSK_LPS_Eselectin: BioMAP Diversity Plus: LPS Assay for Eselectin Biomarker Activity (AID 2283077); conditions: primary human HUVEC with PBMC; actives raise or lower the signal
Summary of the method: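 E-selectin ELISA on LPS-stimulated endothelial cell/PBMC co-cultures, read 24 h post-treatment; gains and losses fitted against DMSO. Parallel SRB staining (0.1% SRB after 10% TCA fixation, 560 nm) flags overt cytotoxicity.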

[20] = read-out: Interleukin-8 (IL8), CXCL8 (gene 3576); test: BSK_LPS_IL8: BioMAP Diversity Plus: LPS Assay for Interleukin-8 (IL8) Biomarker Activity (AID 2283078); conditions: primary human HUVEC with PBMC; actives raise or lower the signal
Summary of the method: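 ELISA read-out of IL-8 after 24 h chemical treatment of LPS-activated endothelial/PBMC human primary co-cultures. Changes either up or down relative to DMSO; overt cytotoxicity checked by sulforhodamine B staining in parallel wells.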

Measured: AC50

Sequence of E-selectin (Homo sapiens) (P16581 whole entry, looked up): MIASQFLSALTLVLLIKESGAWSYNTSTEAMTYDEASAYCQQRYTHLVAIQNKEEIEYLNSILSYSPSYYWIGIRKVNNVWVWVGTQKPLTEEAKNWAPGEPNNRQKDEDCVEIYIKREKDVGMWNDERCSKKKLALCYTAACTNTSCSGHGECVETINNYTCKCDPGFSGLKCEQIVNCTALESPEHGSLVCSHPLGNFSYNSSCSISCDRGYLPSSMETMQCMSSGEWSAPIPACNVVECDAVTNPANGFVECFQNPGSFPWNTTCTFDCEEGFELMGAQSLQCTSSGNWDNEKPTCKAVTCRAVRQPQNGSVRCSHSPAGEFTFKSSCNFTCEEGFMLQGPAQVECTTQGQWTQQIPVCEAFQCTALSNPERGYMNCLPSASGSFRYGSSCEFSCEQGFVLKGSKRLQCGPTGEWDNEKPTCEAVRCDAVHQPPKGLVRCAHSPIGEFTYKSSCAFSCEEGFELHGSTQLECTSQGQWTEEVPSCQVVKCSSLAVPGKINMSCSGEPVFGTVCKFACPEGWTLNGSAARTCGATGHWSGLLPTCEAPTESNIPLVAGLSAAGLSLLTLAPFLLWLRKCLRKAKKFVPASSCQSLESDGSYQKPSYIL

C=CCOc1c(Br)cc(Br)cc1Br
active: [1] 20 µM | [3] 10.3 µM | [4] 12.5 µM | [5] 25.7 µM | [6] 8.19 µM | [7] 20 µM | [8] 30.3 µM | [9] 33.1 µM | [10] 20 µM | [11] 30.7 µM | [12] 38.9 µM | [13] 27.8 µM | [14] 20 µM | [15] 11.4 µM | [16] 9.26 µM | [17] 20 µM
inactive: [2] | [18] | [19] | [20]

COCc1c(C(C)C)nc(C(C)C)c(/C=C/[C@@H](O)C[C@@H](O)CC(=O)O)c1-c1ccc(F)cc1
inactive: [1] | [2] | [4] | [6] | [7] | [8] | [9] | [10] | [11] | [12] | [13] | [14] | [15] | [16] | [17] | [18] | [19] | [20]
active: [3] 0.0803 µM | [5] 0.32 µM

CN1C(=O)N(C)C(O)C1O (stereo not given)
inactive: [1] | [2] | [3] | [4] | [5] | [6] | [7] | [8] | [9] | [10] | [11] | [12] | [13] | [14] | [15] | [17] | [18] | [19] | [20]
active: [18] 1.5 µM

c1ccc(-c2ccccn2)nc1
inactive: [1] | [2] | [3] | [4] | [5] | [6] | [7] | [8] | [9] | [10] | [11] | [12] | [13] | [14] | [15] | [16] | [17] | [18] | [19] | [20]

CCCCC(CC)COC(=O)c1ccccc1O (stereo not given)
active: [1] 6.81 µM | [3] 7 µM | [4] 13.2 µM | [5] 14.4 µM | [6] 12.8 µM | [7] 15 µM | [8] 17.8 µM | [9] 14.6 µM | [10] 7.32 µM | [18] 18.6 µM
inactive: [2] | [11] | [12] | [13] | [14] | [15] | [16] | [17] | [19] | [20]

Reference: PubChem BioAssay (EPA / NIEHS)
